# Sampled rows, rich in hits. Any-hit rate of the full collection: about 3.9%.
# SUMO Mot1 rescue = blocks SUMOylation pathway, rescuing yeast Mot1-301 growth; S. cerevisiae Mot1-301 growth rescue, ATP luminescence, 38.5C; percent above DMSO median, 100 means doubled; growth rescue, % at 18.8 µM; 320,000 compounds, 1% hits;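 active = every valid replicate shows activation above 250% relative to neutral control wells; inactive = the rest, any valid replicate at or below 250%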;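 also: OY570 slx delta 5 strain wells were the positive control but not used for scaling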
# Glyco luc inh = N-linked glycosylation inhibition | reporter increase, % at 12.5 µM | 360,000 compounds, 0.23% hits | D54 ERlucT glycosylation luciferase reporter, 24 h; percent of 100 nM tunicamycin response;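 active = mean luciferase reporter signal, scaled so untreated is 0 and the glycosylation-blocking control 100, at or above a set limit in every replicate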;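 also: luciferase carries N-glycosylation sites so blocking glycosylation raises the light; 0% = median of neutral control wells and 100% = median of 100 nM tunicamycin wells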
# NSD2 HMT inh = NSD2 (human) methyltransferase inhibition; O96028; NSD2 peptide methylation, AlphaScreen, 120 min; inhibition, % at 12.5 µM; 310,000 compounds, 0.54% hits; in the data active = inhibition above about 50%
# ALR H2O2 inh = inhibitors of human sulfhydryl oxidase ALR. 290,000 compounds, 3.8% hits. inhibition, % (concentration not given with the values). purified ALR, DTT oxidation, H2O2 HRP-luminol luminescence;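 active = mean replicate inhibition above about 79%, with every replicate also reaching it, limit read from the data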
# CASP6 VEID inh = blocks human caspase-6 cleavage activity | P55212 | purified caspase-6, Z-VEID-R110 cleavage fluorescence | inhibition, % at 12.5 µM | 350,000 compounds, 0.53% hits | AID 686996;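 active = mean inhibition across replicates at least about 35%, with every replicate also reaching that limit, limit read from the data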;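 also: 0% = median of neutral control wells and 100% = no fluorescence left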
# Target sequence (P55212 24-179 limits assumed): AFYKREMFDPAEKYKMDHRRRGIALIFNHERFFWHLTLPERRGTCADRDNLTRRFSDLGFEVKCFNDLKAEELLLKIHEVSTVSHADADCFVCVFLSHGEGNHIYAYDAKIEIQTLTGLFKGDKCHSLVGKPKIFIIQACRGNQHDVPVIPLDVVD
# Target sequence (P55212 194-293 limits assumed): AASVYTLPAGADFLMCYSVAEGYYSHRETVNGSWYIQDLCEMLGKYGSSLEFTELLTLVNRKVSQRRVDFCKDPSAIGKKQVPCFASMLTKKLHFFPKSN
# CDK5 inh = CDK5/p35 (human) kinase inhibition; Recombinant CDK5/p35, ADP-Glo luminescence, 60 min; inhibition, % at 10 µM; 330,000 compounds, 0.01% hits;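 active = highest replicate inhibition of at least 50% and at least 75% of replicates reaching 50%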;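 also: plate controls were DMSO neutral control for no effect and GW8510 at 10 µM for full effect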
# * = called active by the depositor; / = not tested or not shown.
SMILES,SUMO Mot1 rescue,Glyco luc inh,NSD2 HMT inh,ALR H2O2 inh,CASP6 VEID inh,CDK5 inh
Cc1ccccc1N1CCN(C2CCCN(C(=O)c3cnsn3)C2)CC1 (configuration not stated),-1,1,3,86*,-1,0
O=S1(=O)CC(N2CCCC2)CN1C1CCCCC1 (configuration not stated),/,1,/,/,-2,/
COc1ccc(NC(=O)N(C)C[C@@H]2OCCCC[C@@H](C)Oc3ccc(NC(=O)Nc4ccc(F)cc4)cc3C(=O)N([C@@H](C)CO)C[C@H]2C)cc1,/,/,/,/,-1,/
C=CCNC(=O)/C(C#N)=C/c1c(C)nn(-c2ccccc2)c1Cl,-3,7,3,96*,-1,0
COc1ccc(OC)c(C2C(C#N)=C(N)Oc3cc(N)ccc32)c1 (configuration not stated),-14,4,4,99*,/,0
C/C(=N\NC(=O)CCCNc1cccc(C)c1)c1ccncc1,2,0,-1,93*,-3,2
O=C(C[C@H]1C[C@H]2c3cc(NC(=O)Nc4ccc(C(F)(F)F)cc4)ccc3O[C@H]2[C@@H](CO)O1)NCc1ccc2c(c1)OCO2,/,/,/,/,0,/
FC(F)(F)c1nc(-c2cccnc2)ncc1-c1nnnn1-c1ccccc1,6,0,-1,-2,/,0
COc1nc(Nc2ccc(O)cc2)nc(OC(C(F)(F)F)C(F)(F)F)n1,1,0,0,99*,/,4
COc1cc(/C=C/C(=O)OCC(=O)NCCC2=CCCCC2)ccc1O,-1,0,0,99*,3,2
Cc1ccc(C(=O)C(C)OC(=O)C2=COCCO2)cc1C (configuration not stated),83,0,-1,15,/,-3
Cc1noc(C)c1NC(=O)N(C)C[C@H]1OCCCC[C@H](C)Oc2ccc(NS(=O)(=O)c3ccc(Cl)cc3)cc2C(=O)N([C@H](C)CO)C[C@@H]1C,/,/,/,/,1,/
Cc1ccc(S(=O)(=O)N(C)C[C@H]2Oc3c(NC(=O)C4CCOCC4)cccc3C(=O)N([C@H](C)CO)C[C@H]2C)cc1,/,/,/,/,-2,/
C[C@H]1CN([C@@H](C)CO)S(=O)(=O)c2ccc(-c3cccc(C(=O)N(C)C)c3)cc2O[C@H]1CN(C)C(=O)Cc1ccccn1,/,/,/,/,1,/
Cc1ccc(SC(C)c2nc(-c3ccncc3)no2)cc1 (configuration not stated),3,1,-3,3,/,0
CCn1nc([N+](=O)[O-])c(C(C#N)c2nc3cc(C(F)(F)F)ccc3s2)c(Cl)c1=O (configuration not stated),1,-5,54*,98*,/,1
O=C(NC(=S)N1CCN(c2ccc(O)cc2)CC1)c1cccs1,1,0,/,99*,0,3
O=C(C[C@H]1CC[C@@H]2[C@H](COC[C@H](O)CN2C(=O)c2ccccc2)O1)Nc1nccs1,/,/,/,/,0,/
O=C(Cc1cccs1)N1CCN=C1SCc1ccccc1F,5,0,-3,99*,2,-2
Nc1nc(Nc2cccc(Cl)c2)nc(NCCO)c1[N+](=O)[O-],-10,8,2,/,-1,58*
C[C@@H]1CN([C@@H](C)CO)C(=O)c2cccc(NC(=O)c3cnccn3)c2O[C@H]1CN(C)S(=O)(=O)c1ccc(F)cc1,/,/,/,/,1,/
O=C(O)c1ccc(NC2=C(N3CCOCC3)C(=O)c3ccccc3C2=O)cc1,40,6,95*,-60,/,1
C[C@H](CO)N1C[C@H](C)[C@H](CN(C)C(=O)Nc2ccccc2)OCCCC[C@H](C)Oc2ccc(NC(=O)C3CCCCC3)cc2C1=O,/,/,/,/,1,/
Cc1oc(-c2cccc(Cl)c2)nc1CS(=O)(=O)CC(=O)NC1CCCC1,0,3,-2,6,-2,2
O=Cc1c(Sc2ccccc2)nc2ccccn2c1=O,1,5,3,98*,/,2
Cc1ccc(NC(=O)CN2C(=O)N/C(=C/c3cccn3-c3ccc(C(=O)O)cc3)C2=O)cc1,-2,1,/,97*,/,-1
CCNC(=O)C[C@@H]1C=C[C@@H](NC(=O)C2CCC2)[C@H](CO)O1,/,/,/,/,2,/
Cc1ccc(C)c(/C=C(\C(=O)O)c2ccc(S(=O)(=O)N3CCCCC3)s2)c1,79,-1,-1,20,37*,-5
CCCn1c(C(C)NC(=O)c2ccccc2)n[nH]c1=S (configuration not stated),-4,0,1,94*,3,3
C[C@@H]1CN([C@@H](C)CO)C(=O)c2cc(/C=C/c3ccccc3)cnc2O[C@@H]1CN(C)C(=O)Cc1cccnc1,/,/,/,/,-1,/

# Screening results (PubChem)
